Results with a measured potency or affinity are listed apart. Records with an inconclusive call do not appear.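 How the source made its calls: active means a valid curve of falling signal whose half-effect concentration is at most ten times the top tested dose; inconclusive means flat curve at 30 to 70% inhibition, or poor fit; inactive means signal rise, flat within 30%, or potency beyond limit.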
These compounds were tested against Scavenger receptor class B member 1 (Mus musculus) (UniProt Q61009) (assay: inhibitors of SR-BI mediated HDL lipid uptake, dose response, ldlA[mSR-BI] cells, fluorescence, cherry pick (AID 493194;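 further: CHO cells lacking LDL receptor and overexpressing mouse SR-BI; cellular uptake of fluorescently labeled HDL measured as cell fluorescence; 0% = median of neutral control wells and -100% = median of positive control wells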)). Settings: CHO ldlA[mSR-BI] DiI-HDL uptake fluorescence, 3 h; series mostly up to 35 µM; activity change, negative = inhibition: at the top concentration.
Scavenger receptor class B member 1 (Mus musculus), sequence (Q61009 whole entry, looked up): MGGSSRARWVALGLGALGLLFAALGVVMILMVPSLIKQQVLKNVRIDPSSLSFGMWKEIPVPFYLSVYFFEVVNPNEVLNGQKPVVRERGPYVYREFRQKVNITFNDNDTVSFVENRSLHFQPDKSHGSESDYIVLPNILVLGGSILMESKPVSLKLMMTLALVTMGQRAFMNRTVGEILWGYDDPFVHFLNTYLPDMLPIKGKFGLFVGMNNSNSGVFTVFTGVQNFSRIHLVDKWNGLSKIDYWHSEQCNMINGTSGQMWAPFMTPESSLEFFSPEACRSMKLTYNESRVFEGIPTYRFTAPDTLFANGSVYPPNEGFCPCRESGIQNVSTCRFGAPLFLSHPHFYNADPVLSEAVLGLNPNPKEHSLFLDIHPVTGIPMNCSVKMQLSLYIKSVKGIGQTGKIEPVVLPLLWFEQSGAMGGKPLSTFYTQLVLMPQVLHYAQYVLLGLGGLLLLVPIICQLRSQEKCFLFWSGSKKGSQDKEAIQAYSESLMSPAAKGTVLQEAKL

Activity change, negative = inhibition, inactive:
COC(=O)/C=C/c1ccc2c(c1)S(=O)(=O)N(c1cccc(OC)c1)[C@H]2CC(=O)OC -6.87%
COc1ccc(NC(=O)C2CCN(C(=O)c3ccc(OC)cc3)CC2)cc1 32.3%
O=S(=O)(c1ccccc1)c1cnc(-c2ccccc2)nc1N1CCCCC1 -21.5%
O=C(OCc1ccccc1)N1CCC2CC1c1cc(-c3ccc(F)cc3)ccc12 (stereo unspecified) 0.578%
CCOc1ccccc1NC(=O)C(CC(C)C)NC(=O)C1CCC(C)CC1 (stereo unspecified) -35.8%
Cc1cc(CN(C)C(=O)C2CCC(=O)N(CCc3cccc(F)c3)C2)on1 (stereo unspecified) -5.46%
CC1CN(c2oc(COc3ccc(Cl)cc3Cl)nc2C#N)CC(C)O1 (stereo unspecified) -20.2%
COc1ccc(OC)c(NC(=O)CCC(=O)N(Cc2ccc(OC)c(OC)c2)c2nccs2)c1 -22.8%
COc1cc(OC)cc(C(=O)N[C@H](C(=O)OCC(=O)c2ccc3c(c2)NC(=O)CO3)C(C)C)c1 -10.9%
O=C(O)CC(C(=O)Nc1cccc(C(F)(F)F)c1)C1CCCO1 (stereo unspecified) 95.2%
O=C(Nc1ccc(-c2nc3ccccc3o2)c(O)c1)c1cc(-n2cnnc2)ccc1Cl 2.5%
O=C(Nc1ccccc1)c1ccc2c(c1)CCN2S(=O)(=O)c1ccccc1 -4%
COc1ccc(OC)c(CCNC(=O)c2ccc3c(c2)N(Cc2ccccc2)CCS3)c1 62.2%
CCn1c(C)c(C)c2cc(C(=O)Nc3cccc(Cl)c3)ccc21 -55.2%
CN(C(=O)c1cc(-n2cnnc2)ccc1Cl)c1ccccc1 25.3%
Cc1ccc(-c2cc(-c3ccc(C)cc3O)[nH]n2)cc1 -5.14%
O=C(C[C@H]1C/C=C\CCC(=O)OC[C@H]2CCCN2C1=O)NCCO 127%
Cc1cc(N2CCN(C(=O)c3ccco3)CC2)n2ncc(-c3ccccc3)c2n1 0.033%
COc1ccc(CN2CCN(C(=O)c3ccc(S(=O)(=O)NCc4ccco4)cc3)CC2)cc1F 1.25%
O=C(N[C@@H]1C/C=C\C[C@H](CC(=O)N(CCO)Cc2ccccc2)C(=O)NC[C@@H](c2ccccc2)OC1=O)OCC1c2ccccc2-c2ccccc21 17.1%
CC(=O)c1cc(C#N)c(SCc2ccccc2C#N)nc1C -9.44%

From PubChem BioAssay AID493194 (Broad Institute, 2011)
